Laboratory results from the supplement of paper PMC8728848.
Shown is part of a subset that was picked to be rich in the strongest signals.

How the values were obtained:
Assay in all cases: glycan array binding signal (z-score within array); higher = stronger binding
Details in all cases: glycan notation: IUPAC condensed, linker removed
[1] = target: Fuc(a1-2)Gal
Outline: (§1)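 Negative Z-scores can be read as non-binding. The Z-score is calculated within each array and then averaged across arrays of one protein sequence at different concentrations or buffers and across linkers. Arrays, 3228 in all, were curated from the Consortium for Functional Glycomics database and kept only where the protein sequence was available.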

[2] = target: Fuc(a1-2)Gal(b1-3)GlcNAc(b1-2)Man(a1-3)[Fuc(a1-2)Gal(b1-3)GlcNAc(b1-2)Man(a1-6)]Man(b1-4)GlcNAc(b1-4)GlcNAc
Outline: as §1

[3] = target: Fuc(a1-2)Gal(b1-3)GlcNAc(b1-3)[Neu5Ac(a2-6)Gal(b1-4)GlcNAc(b1-6)]Gal(b1-4)Glc
Outline: as §1

[4] = target: Fuc(a1-2)Gal(b1-4)Fuc(a1-3)]GlcNAc(b1-2)Man(a1-3)[Fuc(a1-2)Gal(b1-4)[Fuc(a1-3)]GlcNAc(b1-2)Man(a1-6)]Man(b1-4)GlcNAc(b1-4)GlcNAc
Outline: as §1

[5] = target: Fuc(a1-2)Gal(b1-4)GlcNAc(b1-3)Gal(b1-4)GlcNAc(b1-2)Man(a1-3)[Fuc(a1-2)Gal(b1-4)GlcNAc(b1-3)Gal(b1-4)GlcNAc(b1-2)Man(a1-6)]Man(b1-4)GlcNAc(b1-4)GlcNAc
Outline: as §1

[6] = target: Fuc(a1-2)Gal(b1-4)GlcNAc(b1-3)Gal(b1-4)GlcNAc(b1-3)Gal(b1-4)GlcNAc
Outline: as §1

[7] = target: Fuc(a1-2)Gal(b1-4)GlcNAc(b1-6)GalNAc
Outline: as §1

[8] = target: Fuc(a1-2)Gal(b1-4)[Fuc(a1-3)]GlcNAc
Outline: as §1

[9] = target: Fuc(a1-2)Gal(b1-4)[Fuc(a1-3)]GlcNAc(b1-2)Man(a1-3)[Fuc(a1-2)Gal(b1-4)[Fuc(a1-3)]GlcNAc(b1-2)Man(a1-6)]Man(b1-4)GlcNAc(b1-4)[Fuc(a1-6)]GlcNAc
Outline: as §1

[10] = target: Fuc(a1-2)Gal(b1-4)[Fuc(a1-3)]GlcNAc(b1-2)[Fuc(a1-2)Gal(b1-4)[Fuc(a1-3)]GlcNAc(b1-4)]Man(a1-3)[Fuc(a1-2)Gal(b1-4)[Fuc(a1-3)]GlcNAc(b1-2)Man(a1-6)]Man(b1-4)GlcNAc(b1-4)GlcNAc
Outline: as §1

[11] = target: Fuc(a1-2)Gal(b1-4)[Fuc(a1-3)]GlcNAc(b1-3)Gal(b1-4)[Fuc(a1-3)]GlcNAc
Outline: as §1

[12] = target: Fuc(a1-2)Gal(b1-4)[Fuc(a1-3)]GlcNAc(b1-3)Gal(b1-4)[Fuc(a1-3)]GlcNAc(b1-3)Gal(b1-4)[Fuc(a1-3)]GlcNAc
Outline: as §1

[13] = target: Fuc(a1-2)[Gal(a1-3)]Gal
Outline: as §1

[14] = target: Fuc(a1-2)[Gal(a1-3)]Gal(b1-3)GalNAc
Outline: as §1

[15] = target: Fuc(a1-2)[Gal(a1-3)]Gal(b1-3)GlcNAc(b1-3)GalNAc
Outline: as §1

[16] = target: Fuc(a1-2)[Gal(a1-4)]Gal(b1-4)GlcNAc
Outline: as §1

[17] = target: Fuc(a1-2)[GalNAc(a1-3)]Gal(b1-3)GalNAc(a1-3)[Fuc(a1-2)]Gal(b1-4)GlcNAc
Outline: as §1

[18] = target: Fuc(a1-2)[GalNAc(a1-3)]Gal(b1-4)GlcNAc(b1-2)Man
Outline: as §1

[19] = target: Fuc(a1-2)[GalNAc(a1-3)]Gal(b1-4)GlcNAc(b1-2)Man(a1-3)[Fuc(a1-2)[GalNAc(a1-3)]Gal(b1-4)GlcNAc(b1-2)Man(a1-6)]Man(b1-4)GlcNAc(b1-4)[Fuc(a1-6)]GlcNAc
Outline: as §1

[20] = target: Fuc(a1-2)[GalNAc(a1-3)]Gal(b1-4)GlcNAc(b1-3)Gal(b1-4)GlcNAc(b1-3)Gal(b1-4)GlcNAc
Outline: as §1

[21] = target: Fuc(a1-2)[GalNAc(b1-3)]Gal
Outline: as §1

[22] = target: Fuc(a1-3)[Gal3S(b1-4)]GlcNAc
Outline: as §1

[23] = target: Gal(a1-3)Gal(b1-4)GlcNAc(b1-6)GalNAc
Outline: as §1

[24] = target: Gal(b1-3)GlcNAc6S
Outline: as §1

[25] = target: Gal(b1-4)GlcNAc(b1-2)Man(a1-3)[Gal(b1-4)GlcNAc(b1-2)Man(a1-6)][Gal(b1-4)GlcNAc(b1-4)]Man(b1-4)GlcNAc(b1-4)[Fuc(a1-6)]GlcNAc
Outline: as §1

[26] = target: Gal(b1-4)GlcNAc(b1-2)[Gal(b1-4)GlcNAc(b1-6)]Man(a1-6)[Gal(b1-4)GlcNAc(b1-2)Man(a1-3)]Man(b1-4)GlcNAc(b1-4)[Fuc(a1-6)]GlcNAc
Outline: as §1

[27] = target: Gal(b1-4)GlcNAc(b1-3)Gal(b1-4)GlcNAc(b1-3)Gal(b1-4)GlcNAc(b1-3)Gal(b1-4)GlcNAc(b1-3)Gal(b1-4)GlcNAc(b1-2)Man(a1-3)[Gal(b1-4)GlcNAc(b1-3)Gal(b1-4)GlcNAc(b1-3)Gal(b1-4)GlcNAc(b1-3)Gal(b1-4)GlcNAc(b1-3)Gal(b1-4)GlcNAc(b1-2)Man(a1-6)]Man(b1-4)GlcNAc(b1-4)GlcNAc
Outline: as §1

B1: a L Fucosidase (Streptosporangium roseum), D2B1P1_STRRD (protein)
chain: MRRKLLLVPAVGLLVIGSIFATQPVASADTPPVYEPTVESLNSHPVPQWFNDDKFGIFIHWGAYSVPAWGPRGSYAEWYGNYMNAGGSATNAHHKATYGQDFNYDAFLQQWKAEKFDPADWVKLFKDAGAKYFVLTSKHHEGMALWDSKSSGRDSVDLGPGRDLAKELFDAARKDEAKLKAGFYYSLYEWYNPAYTGRPATNPYTGAEIPYTGAPGGGDYVKDYMLPQMRELIDGYDPDIIWCDGQWEKPASYWNTAGVIADYYNKALNSGKEVAVANRCKIQSGNLDSPELDFQTPEYTVKPDIDPVKWESSRGIAHSYGYNQNEPEEDHLTSDQLVDSLVDIVSKNGNLLLDIGPKADGTIPEIQRQRLLDIGAWLKANGEAIYGTTYWNRAEEKGGPDDVRYTAKDATLYATALKWPGEQLTLGADLPVDHSTRITMLGSGARLSWSRDEQGRVVVNTPQEAGKHAYVFKIETPGVRSLLRTSSSLAKEIAPGRTISGELTVTNPGKRHTPATKLSLTVPQGWTATLGAPRVRPLGPGESVKVPISVSAPEGVAPAPYTLGLYQRTGRMGTTTALPLTVNRPNLSLGKPATQKSTGYDAPASRAVDGNTGGDWSAGSTTHTAEPEKQAWWQVDLGASARLDSVDVWNRLDCCADRLKDFWVMASDQPFTTDDLDQARTAPGVTAVHVGEQAGSPSKVKLPEGTRGRYVRIQLASPSNPLSLAEVQVRGSMARPNLSLGKPATQKSTGYDAPASRAVDGNTGGDWSAGSTTHTAEPEKQAWWQVDLGASARLDSVDVWNRLDCCADRLKDFWVMASDQPFTTDDLDQARTAPGVTAVHVGEQAGSPSKVKLPEGTRGRYVRIQLASPSNPLSLAEVQVRLEHHHHHHS
glycan array binding signal (z-score) [1]: 4.93 | glycan array binding signal (z-score) [2]: 0.052 | glycan array binding signal (z-score) [3]: -0.56 | glycan array binding signal (z-score) [4]: 0.398 | glycan array binding signal (z-score) [5]: 9.35 | glycan array binding signal (z-score) [6]: 4.15 | glycan array binding signal (z-score) [7]: 4.78 | glycan array binding signal (z-score) [8]: 3.89 | glycan array binding signal (z-score) [9]: 3.58 | glycan array binding signal (z-score) [10]: 0.785 | glycan array binding signal (z-score) [11]: 9.04 | glycan array binding signal (z-score) [12]: 5.04 | glycan array binding signal (z-score) [13]: 3.18 | glycan array binding signal (z-score) [14]: -0.442 | glycan array binding signal (z-score) [15]: 0.499 | glycan array binding signal (z-score) [16]: 4.37 | glycan array binding signal (z-score) [17]: -0.325 | glycan array binding signal (z-score) [18]: 1.44 | glycan array binding signal (z-score) [19]: 0.363 | glycan array binding signal (z-score) [20]: 4.02 | glycan array binding signal (z-score) [21]: -0.567 | glycan array binding signal (z-score) [22]: 0.551 | glycan array binding signal (z-score) [23]: 0.325 | glycan array binding signal (z-score) [24]: -0.504 | glycan array binding signal (z-score) [25]: 1.72 | glycan array binding signal (z-score) [26]: -0.467 | glycan array binding signal (z-score) [27]: -0.491
